In PubChem BioAssay (NCI):
This is part of a sample that, as a whole, favours compounds with a hit. Of some 83,000 tested, about 20% had one in any assay.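 Growth was measured after 48 h exposure to one concentration of compound in 96-well plates. Values under 10 count as active.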 Unmarked numbers belong to inactive results. Activity calls are given as the source filed them.

test system: SR leukemia; assay: NCI-60 one-dose screen, 48 h (100 = growth as untreated, 0 = no growth, -100 = all killed); conditions: 10 µM unless noted
Experimental: Growth inhibition of the SR human tumor cell line is measured as a screen for anti-cancer activity. Cells are grown in 96 well plates and exposed to the test compound for 48 hours. Compounds are tested at a single concentration, which is 10^-5 M for most compounds. The reported endpoint is percent growth (GI% or GIPRCNT), where numbers from 0 - 100% represent growth inhibition, and numbers from -100% - 0 represent cell death. For example, a value of 40 represents 60% growth inhibition. A value of 0 means no net growth occurred over the course of the experiment. A value of -40 indicates 40% of cells at the beginning of the experiment died by the end of the experiment. A value of -100 means all cells are dead at the end of the experiment.
NCI-60 Human Tumor Cell Lines Screen was performed using the standard one-dose NCI protocol, which is described in more detail at https://dtp.cancer.gov/discovery_development/nci-60/default.htm.
Compounds with GIPRCNT values below 10 were considered active. Activity score was based on GIPRCNT using the following formula: […]
Score is 0 for GIPRCNT values of 100 or above, 50 for GIPRCNT values of 0, and 100 for GIPRCNT values of -100.

Compound	growth
NC1=CSC2=N/C(=C\c3ccc(Cl)cc3)C(=O)N12	-2.29% (active)
COc1ccc(C(=O)COc2ccc(/C=C3\Oc4ccc(Cl)cc4C3=O)cc2)cc1	-22.4% (active)
CNCc1cccc2c1OCCOCCOCCN(C)S(=O)(=O)c1ccc(cc1)-c1cnc(N)c(n1)C(=O)N2	-35% (active)
COc1ccc(CN(c2ccc(C)cc2)C2OC(=O)c3ccccc32)cc1OC (stereo not given)	83.8%
O=C1/C(=C/c2ccc(Cl)c(Cl)c2)CN(C(=O)CCN2CCC(=NO)CC2)C/C1=C\c1ccc(Cl)c(Cl)c1	-14% (active)
COc1cccc2c1C(=O)c1c(O)c3c(c(O)c1C2=O)C[C@@](O)(/C(C)=N/NC(=O)c1ccc(Cl)cc1)C[C@@H]3OC1CC(N)C(O)C(C)O1 (stereo not given in full)	-34.1% (active)
CCN(CC)C12CCCCC1(C)C(C#N)(C#N)C(C#N)=C(N)O2 (stereo not given)	92.7%
O=C1CCc2c(sc3[nH]c(=S)n(Cc4ccccc4)c(=O)c23)C1	15.5%
CC(=O)C1=C(O)C=C2Oc3c(C(=O)/C=C/c4ccccc4)c(O)c(C)c(O)c3[C@]2(C)C1=O	30.3%
CC(=O)OCC1OC(OC2=C(CC=C(Cl)Cl)C(=O)c3ccccc3C2=O)C(OC(C)=O)C(OC(C)=O)C1OC(C)=O (stereo not given)	-3.56% (active)
Cc1ccc(-c2nc(/C=N/Nc3cc(C)nc4ccc(Cl)cc34)c(C)o2)cc1	0.444% (active)
CC1(C)CC(C(=O)OCCCCCCCCCCC[P+](c2ccccc2)(c2ccccc2)c2ccccc2)C(C)(C)N1O (stereo not given)	-58.4% (active)
COc1ccc(/C=C2\N=C3SC=C(N)N3C2=O)cc1	-21.3% (active)
O=C(COc1cccc(/C=C2/Oc3ccccc3C2=O)c1)Nc1nccs1	-53.8% (active)
CN1CCN(Cc2ccc(NC(=O)c3[nH]ncc3Nc3ccnc4ccsc34)cc2)CC1	-12.5% (active)
COc1cc(/C=C2\CN(C(=O)CCN3CCC(=NO)CC3)C/C(=C\c3cc(OC)c(OC)c(OC)c3)C2=O)cc(OC)c1OC	9.11% (active)
COc1cc(NCCCCCN=C(N)NC(N)=NC(C)C)c2ncccc2c1	46.3%
COC(=S)SCN(CSC(=S)OC)c1ccc(Cl)cc1	123%
Cc1nn(-c2nc3ccccc3[nH]2)c2c1C(c1ccc3c(c1)OCO3)CC(=O)N2 (stereo not given)	14%
Oc1c(Cl)cc(Cl)cc1CNc1nccnn1	93.5%

Compound	growth
COc1ccc(/C=C2\N=C3Sc4cc(Cl)ccc4C(=O)N3C2=O)cc1	88.4%
CC(=O)CC(C)(C)c1ccc(Cl)cc1	101%
CC(C)C1=C[C@@]23CC[C@@H]4[C@](C)(CCC[C@@]4(C)C(=O)OCC#CCN4CCCC4)[C@H]2C[C@@H]1[C@H]1C(=O)OC(=O)[C@H]13	92%
COc1cc(-c2nc3ccccc3s2)ccc1NC(=O)COc1ccc(Cl)cc1	83.6%
Cc1ccc2c(c1)C(=O)/C(=C/c1ccc(OCC(=O)c3ccccc3)cc1)O2	107%
CCCCCC(=O)Oc1ccc(/C(=C(\C)c2ccccc2)c2ccc(OCCN(CC)CC)cc2)cc1	17.7%
CCCCCCCCCCCCNC(=O)[C@H]1CSC(c2ccc(OC)c(F)c2)N1 (stereo not given in full)	-50.9% (active)
Cn1c2c(Cl)c(Cl)ccc2c2ccn3c(=O)c4ccccc4nc3c21	75.9%
CCOC(=O)c1c2ncccc2n2c(=O)n(-c3ccc(Cl)cc3)nnc12	91.4%
O=C1c2cccnc2C(=O)c2c1c(C(=O)OCCN1CCCCC1)c1ccccn21	-23.9% (active)
CCOC(=O)N1CCN(c2nc(Nc3cc(C)[nH]n3)c3ccccc3n2)CC1	17.3%
COc1ccc(-c2cc(-c3ccc(N(C)C)cc3)nc(NC(=O)c3ccncc3)n2)cc1	121%
CC(=O)C1=C(O)C=C2Oc3c(C(=O)/C=C/c4cc(Cl)cc(Cl)c4)c(O)c(C)c(O)c3[C@]2(C)C1=O	-20.5% (active)
COc1ccc(-c2cc(-c3cccnc3)nc3sc4c(=O)n(-c5ccc(C)cc5)cnc4c23)cc1OC	96.1%
O=c1c2c3c(sc2n2c(CCl)nnc2n1Cc1ccccc1)CCCC3	-33.9% (active)
Cc1ccc2c(c1)O/C(=C\c1cccc(OCC(=O)c3ccccc3)c1)C2=O	44.9%
CN1CCN(Cc2ccc(NC(=O)c3[nH]ncc3Nc3ncnc4c3CCC4)cc2)CC1	-18.6% (active)
COc1cnc2c(c1)C(=O)c1c-2n(CCCN2CCN(C)CC2)c(=O)c2cc([N+](=O)[O-])ccc12	-23.6% (active)
O=C(Cc1ccccc1)c1ccc(Cl)cc1	96.7%
O=C(CN1CCN(c2cc3c(cc2F)c(=O)c(C(=O)N/N=C/c2ccccc2)cn3C2CC2)CC1)N/N=C\c1ccccc1	61%
